Bioassay records (PubChem)
Six1-Eya2 blk: Six1/Eya2 interaction inhibition | actives 0.56% (n = 360,000) | AlphaScreen GST-Six1/His-Eya2 binding, biochemical; active compounds read low | Q15475+O00167 | activity change, % (concentration not given with the values); in the data active = activity change below about -65%; inconclusive = mostly about -30% to -63%
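GST-Six1 + His-Eya2 (5X stock: 250/500 nM); Tris pH 8.0, 300 mM NaCl, 0.05% BSA, 0.02% Tween 20; GSH donor/Ni acceptor beads; 1 h 37 °C dark; AlphaScreen readout.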
CtBP-E1A blk: blocks the CtBP interaction with E1A | AlphaScreen GST-E1A/His-CtBP binding, 1536-well; active compounds read low | activity change, % (no concentration beside the values) | actives 0.49% (n = 340,000) | AID 651724; in the data active = activity change below about -65%; inconclusive = mostly about -30% to -63%
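Homogeneous bead-based format: GST-tagged E1A captured on glutathione donor beads, His-tagged CtBP on nickel acceptor beads; compounds precede bead addition by 2 h at 37 °C.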
TDP1 inh: inhibitors of human tyrosyl-DNA phosphodiesterase TDP1; Q9NUW8; recombinant TDP1, AlphaScreen DNA substrate cleavage; Potency, µM (highest dose often 130 µM), inactives show at the top dose activity change, negative = inhibition, hits mostly inhibitors; actives 0.28% (n = 350,000); also: potency is read from the fitted curve at half-maximal effect; nearly all actives have a fitted effect of over 40% in size
Target sequence (Q9NUW8 whole entry, looked up): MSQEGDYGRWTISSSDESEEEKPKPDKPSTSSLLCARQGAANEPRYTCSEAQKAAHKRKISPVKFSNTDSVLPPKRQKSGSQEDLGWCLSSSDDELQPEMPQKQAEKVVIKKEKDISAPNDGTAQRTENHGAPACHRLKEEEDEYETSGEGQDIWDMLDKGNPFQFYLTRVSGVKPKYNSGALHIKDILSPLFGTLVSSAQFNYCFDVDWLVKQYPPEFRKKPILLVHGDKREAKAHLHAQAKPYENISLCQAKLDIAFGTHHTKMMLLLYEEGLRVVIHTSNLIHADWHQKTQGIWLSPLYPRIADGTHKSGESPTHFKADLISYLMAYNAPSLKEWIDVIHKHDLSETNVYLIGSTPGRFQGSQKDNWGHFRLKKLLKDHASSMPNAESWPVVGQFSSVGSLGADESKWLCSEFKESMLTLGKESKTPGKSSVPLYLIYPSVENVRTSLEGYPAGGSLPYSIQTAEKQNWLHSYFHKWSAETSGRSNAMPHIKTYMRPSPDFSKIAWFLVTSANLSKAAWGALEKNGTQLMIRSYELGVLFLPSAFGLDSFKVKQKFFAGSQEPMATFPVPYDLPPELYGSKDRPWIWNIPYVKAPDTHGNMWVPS
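Tdp1 1 nM final; 15 min RT w/ cpd; substrate 15 nM, 5 min; beads 10 ug/ml, 10 min; AlphaScreen read. Neg ctrl: no enzyme.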
TDP1 cell noCPT: qHTS for Inhibitors of human tyrosyl-DNA phosphodiesterase 1 (TDP1): qHTS in cells in absence of CPT. actives 15% (n = 420,000). DT40 Tdp1-/- hTDP1 cells, no CPT, ATP luminescence, 48 h. Potency, µM (highest dose often 46.2 µM), without a hit: at the top dose activity change, negative = growth inhibition, most hits filed as inhibitors. AID 686978, 2013; also: potency is read from the fitted curve at half-maximal effect; nearly all actives have a fitted effect of over 55% in size
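Luminescent ATP content (CellTiter-Glo) served as the growth readout. Knockout chicken DT40 cells expressing human TDP1 were exposed to compounds without camptothecin for a minimum 48 hr at 37 °C.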
TDP1 cell CPT: growth inhibition of DT40 Tdp1-/-;hTDP1 cells with camptothecin (screen for TDP1 inhibitors); AID 686979; Potency, µM (top dose mostly 46.2 µM), for the others: at the top dose activity change, negative = growth inhibition, most hits filed as inhibitors; chicken DT40 Tdp1-/-;hTDP1 cells + 20 nM CPT, ATP luminescence, 48 h; actives 12% (n = 420,000); also: potency is read from the fitted curve at half-maximal effect; nearly all actives have a fitted effect of over 55% in size
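Cell growth measured by CellTiter-Glo luminescence after a minimum 48 h, 37 C compound exposure with 20 nM CPT in Tdp1-knockout DT40 cells stably expressing hTDP1, seeded 400/well; qHTS titration format.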
IL-1B inflam inh: inhibitors of inflammasome signaling (IL-1 beta secretion). THP-1 LPS/ATP IL-1B secretion, AlphaLISA, 16 h; active compounds read low. activity change, % at 57.5 µM. actives 4.7% (n = 360,000). AID 743279; in the data active = activity change below about -50%; inconclusive = mostly about -30% to -49%
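Secreted IL-1B measured by AlphaLISA bead assay after 16 h compound exposure of THP-1 cells; compounds (final up to 57.5 uM) added 1 h before LPS (250 ng/mL) and ATP (1.25 mM) stimulation; lower signal means less secretion.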
Active calls of the source: *; ! = a repeat was not active; [ ] = dose if it differs, or a comment. An excerpt weighted towards active compounds, which were near 18% of everything screened. Unless noted, calls follow the shape of the dose curve; as a rule, active = well fitted curve in the direction sought with a large enough effect; inconclusive = small, poorly fitted or top-dose-only effect, or another doubt; inactive = no such curve, though single readings can be large; an effect the other way counts as inactive or inconclusive. % is scaled to controls: 0 for no effect and ±100 for the full control effect.

`COC(=O)c1ccccc1NC(=O)c1nc(S(=O)(=O)Cc2cccc(C)c2)ncc1Cl` gave TDP1 inh 7.0%, TDP1 cell noCPT 2.59µM* and TDP1 cell CPT 2.91µM*.
COc1ccc(-c2nnc(C3CCN(C(=O)c4ccccc4F)CC3)o2)cc1 was read as TDP1 inh -3.8%, TDP1 cell noCPT 4.61µM* and TDP1 cell CPT 5.17µM*.
COc1ccc(S(=O)(=O)N(CC(=O)Nc2ccc(S(=O)(=O)N3CCOCC3)cc2)Cc2ccc(F)cc2)cc1 was read as Six1-Eya2 blk -3.1, CtBP-E1A blk 1.0, TDP1 inh 5.8%, TDP1 cell noCPT 14.6µM*, TDP1 cell CPT 20.6µM* and IL-1B inflam inh -21.3.
Screening CN1CCc2c(OCC(=O)N3N=C(c4cccs4)CC3c3ccc(F)cc3)cccc2C1=O (centres undefined) returned Six1-Eya2 blk -15.4, CtBP-E1A blk -5.9, TDP1 inh -0.6%, TDP1 cell noCPT 29.1µM*, TDP1 cell CPT 11.6µM* and IL-1B inflam inh -66.9*.
Cc1ccc(/C=C(\NC(=O)c2ccccc2)C(=O)NCC2CCCO2)o1 (centres undefined) was read as Six1-Eya2 blk 7.7, TDP1 inh 3.6%, TDP1 cell noCPT 0.1%, TDP1 cell CPT 8.1% and IL-1B inflam inh 11.6.
`Oc1ccc(/C=N/N2CCCCC2)c(O)c1` gave Six1-Eya2 blk 0.0, CtBP-E1A blk -19.9, TDP1 cell noCPT -9.1%, TDP1 cell CPT 5.3% and IL-1B inflam inh -1.2.
`CN(C)CCCOc1ccc(C(C)(C)c2ccccc2)cc1` gave Six1-Eya2 blk -2.5, CtBP-E1A blk -4.5, TDP1 inh -5.7%, TDP1 cell noCPT 18.4µM*, TDP1 cell CPT inconclusive and IL-1B inflam inh inconclusive.
`Cc1ccc(C)c(N2CCN(C(=O)CCC(=O)Nc3nnc(CC(C)C)s3)CC2)c1` gave Six1-Eya2 blk 1.1, CtBP-E1A blk 6.7, TDP1 inh 2.2%, TDP1 cell noCPT -2.9%, TDP1 cell CPT inconclusive and IL-1B inflam inh 11.6.
For COc1ccc(S(=O)(=O)NNS(=O)(=O)c2ccc(OC)c(OC)c2)cc1OC the results were Six1-Eya2 blk -2.4, CtBP-E1A blk -6.8, TDP1 cell noCPT -17.1%, TDP1 cell CPT -12.4% and IL-1B inflam inh 29.3.
Cc1cc(C)cc(NC(=O)CSc2nnc(-c3ccc(S(=O)(=O)N4CCCC4)cc3)o2)c1 was read as Six1-Eya2 blk 4.4, CtBP-E1A blk 1.1, TDP1 inh 9.5%, TDP1 cell noCPT -14.4%, TDP1 cell CPT -22.3% and IL-1B inflam inh 0.0.
`Nc1nc(Cl)cc(=O)n1Cc1ccc(Cl)cc1` gave Six1-Eya2 blk -0.9, TDP1 cell noCPT -21.3%, TDP1 cell CPT -17.4% and IL-1B inflam inh -20.2.
Screening O=C1CC(/C=C/c2cccnc2)=Nc2ccccc2N1 returned Six1-Eya2 blk 1.6, CtBP-E1A blk -1.9, TDP1 inh 2.6%, TDP1 cell noCPT 16.4µM*, TDP1 cell CPT 13µM* and IL-1B inflam inh -92.8*.
CN=c1scc(-c2ccccc2Br)n1/N=C/c1ccc[nH]1 was read as TDP1 inh 11.3%.
CCN(CC)C(=O)Cn1cc(C(=O)C(=O)N(CC)C2CCCCC2)c2ccccc21 was read as Six1-Eya2 blk 1.9, CtBP-E1A blk 10.5, TDP1 inh 0.7%, TDP1 cell noCPT inconclusive, TDP1 cell CPT inconclusive and IL-1B inflam inh -0.1.
COc1ccc(OC)c(CNC(=O)c2ccc3c(c2)c(C)c(C)n3Cc2ccc(Cl)cc2)c1 was read as TDP1 inh 5.3%, TDP1 cell noCPT inconclusive and TDP1 cell CPT 16.4µM*.
For Nc1nc(-c2ccccc2)c(CCCOc2ccc([N+](=O)[O-])cc2)c(=O)[nH]1 the results were Six1-Eya2 blk 3.1, CtBP-E1A blk -2.4, TDP1 cell noCPT inconclusive, TDP1 cell CPT -0.6% and IL-1B inflam inh 12.2.
